Of roughly 7,900 targets only a part is listed; those with a hit were picked by preference. About 0.6% of all pairs of compound and target were hits.
Compound: CCN(CC)Cc1ccc2cc(COC(=O)Nc3ccc(C(=O)NO)cc3)ccc2c1 [givinostat]
Assay: log2 fold change, soluble protein after heating vs DMSO (PISA); higher = thermal stabilisation; K562 cells, 10 uM, 30 min; active = over 0.2 and 3.5 SD of the protein, either way, in both replicates (recomputed)
How it was run: (§1)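 K562 cells at 2×10^6 cells/mL were exposed to 10 μM compound for 30 min, then aliquots were heated for 3 min across 48°C-58°C, pooled, and extracted in PBS containing 0.5% NP-40 at 4°C. The supernatant after 21,000xg for 90 min was taken as soluble protein and measured by TMTpro 16plex LC-MS/MS with channel sums equalised. Thermal stability is reported relative to control samples, with values from duplicates. Fold changes are given on a log2 scale.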

UniProt P22570, sequence (P22570 whole entry, looked up): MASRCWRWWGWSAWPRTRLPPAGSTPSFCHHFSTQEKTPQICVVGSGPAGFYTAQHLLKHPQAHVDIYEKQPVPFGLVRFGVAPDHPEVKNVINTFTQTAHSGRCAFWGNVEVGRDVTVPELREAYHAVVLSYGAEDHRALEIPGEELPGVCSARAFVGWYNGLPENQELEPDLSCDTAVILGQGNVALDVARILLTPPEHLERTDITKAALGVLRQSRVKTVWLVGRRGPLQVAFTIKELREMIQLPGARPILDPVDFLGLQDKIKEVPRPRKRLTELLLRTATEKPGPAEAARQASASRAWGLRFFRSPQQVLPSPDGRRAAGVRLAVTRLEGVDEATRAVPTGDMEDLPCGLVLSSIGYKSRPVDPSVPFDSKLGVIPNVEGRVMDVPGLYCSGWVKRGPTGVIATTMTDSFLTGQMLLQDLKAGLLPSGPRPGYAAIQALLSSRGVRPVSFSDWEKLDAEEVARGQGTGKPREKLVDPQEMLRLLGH
UniProt Q9P2H3, sequence (Q9P2H3 whole entry, looked up): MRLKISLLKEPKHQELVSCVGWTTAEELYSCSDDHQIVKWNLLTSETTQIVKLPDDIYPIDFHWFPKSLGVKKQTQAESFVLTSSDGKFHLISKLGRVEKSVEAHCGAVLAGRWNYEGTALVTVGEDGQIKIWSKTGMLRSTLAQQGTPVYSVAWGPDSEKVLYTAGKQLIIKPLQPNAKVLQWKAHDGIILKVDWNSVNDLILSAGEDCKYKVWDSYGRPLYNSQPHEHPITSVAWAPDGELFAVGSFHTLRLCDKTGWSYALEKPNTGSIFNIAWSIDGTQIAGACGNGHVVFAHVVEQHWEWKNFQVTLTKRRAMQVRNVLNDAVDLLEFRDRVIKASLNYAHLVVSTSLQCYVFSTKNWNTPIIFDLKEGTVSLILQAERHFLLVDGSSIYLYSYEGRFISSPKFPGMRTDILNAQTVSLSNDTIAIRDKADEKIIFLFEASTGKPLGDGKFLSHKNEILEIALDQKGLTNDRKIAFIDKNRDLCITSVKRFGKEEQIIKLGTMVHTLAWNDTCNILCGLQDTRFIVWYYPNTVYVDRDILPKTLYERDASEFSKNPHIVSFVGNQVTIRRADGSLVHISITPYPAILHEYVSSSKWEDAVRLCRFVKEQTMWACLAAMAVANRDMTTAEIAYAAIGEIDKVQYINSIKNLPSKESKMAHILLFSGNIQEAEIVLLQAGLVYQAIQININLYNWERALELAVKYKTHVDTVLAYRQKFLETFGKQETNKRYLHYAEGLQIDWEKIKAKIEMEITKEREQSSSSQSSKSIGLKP
UniProt P52597, sequence (P52597 whole entry, looked up): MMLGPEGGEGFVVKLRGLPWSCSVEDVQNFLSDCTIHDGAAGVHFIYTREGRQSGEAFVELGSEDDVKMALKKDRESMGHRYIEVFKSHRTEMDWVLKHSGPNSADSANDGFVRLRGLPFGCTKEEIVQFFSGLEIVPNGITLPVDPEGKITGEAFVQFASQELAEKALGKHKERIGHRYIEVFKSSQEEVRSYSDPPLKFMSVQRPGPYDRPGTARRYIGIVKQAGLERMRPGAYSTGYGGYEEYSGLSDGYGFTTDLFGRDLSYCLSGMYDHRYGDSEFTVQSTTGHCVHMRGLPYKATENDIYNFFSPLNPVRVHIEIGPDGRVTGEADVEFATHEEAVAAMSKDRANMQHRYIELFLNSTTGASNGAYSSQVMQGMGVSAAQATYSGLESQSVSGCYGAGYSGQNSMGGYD
UniProt Q53GQ0, sequence (Q53GQ0 whole entry, looked up): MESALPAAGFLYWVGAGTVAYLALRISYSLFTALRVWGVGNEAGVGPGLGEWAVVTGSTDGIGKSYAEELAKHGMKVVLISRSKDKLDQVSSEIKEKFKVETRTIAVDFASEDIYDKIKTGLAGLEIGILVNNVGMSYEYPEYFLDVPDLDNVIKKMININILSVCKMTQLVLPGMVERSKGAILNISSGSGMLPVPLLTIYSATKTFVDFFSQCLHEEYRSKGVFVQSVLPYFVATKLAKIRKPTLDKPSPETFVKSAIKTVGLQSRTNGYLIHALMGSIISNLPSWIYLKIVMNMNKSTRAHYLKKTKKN
UniProt P15104, sequence (P15104 whole entry, looked up): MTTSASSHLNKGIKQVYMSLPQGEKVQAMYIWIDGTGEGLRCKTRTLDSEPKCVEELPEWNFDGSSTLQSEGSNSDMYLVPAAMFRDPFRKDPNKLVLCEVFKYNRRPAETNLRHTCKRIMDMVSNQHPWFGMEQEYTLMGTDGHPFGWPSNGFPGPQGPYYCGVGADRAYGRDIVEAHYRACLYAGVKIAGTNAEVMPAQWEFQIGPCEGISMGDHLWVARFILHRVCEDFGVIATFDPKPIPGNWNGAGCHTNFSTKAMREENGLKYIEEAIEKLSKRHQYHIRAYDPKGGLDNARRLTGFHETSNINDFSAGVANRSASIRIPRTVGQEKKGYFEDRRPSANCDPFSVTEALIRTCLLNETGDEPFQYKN
UniProt Q9ULT8, sequence (Q9ULT8 whole entry, looked up): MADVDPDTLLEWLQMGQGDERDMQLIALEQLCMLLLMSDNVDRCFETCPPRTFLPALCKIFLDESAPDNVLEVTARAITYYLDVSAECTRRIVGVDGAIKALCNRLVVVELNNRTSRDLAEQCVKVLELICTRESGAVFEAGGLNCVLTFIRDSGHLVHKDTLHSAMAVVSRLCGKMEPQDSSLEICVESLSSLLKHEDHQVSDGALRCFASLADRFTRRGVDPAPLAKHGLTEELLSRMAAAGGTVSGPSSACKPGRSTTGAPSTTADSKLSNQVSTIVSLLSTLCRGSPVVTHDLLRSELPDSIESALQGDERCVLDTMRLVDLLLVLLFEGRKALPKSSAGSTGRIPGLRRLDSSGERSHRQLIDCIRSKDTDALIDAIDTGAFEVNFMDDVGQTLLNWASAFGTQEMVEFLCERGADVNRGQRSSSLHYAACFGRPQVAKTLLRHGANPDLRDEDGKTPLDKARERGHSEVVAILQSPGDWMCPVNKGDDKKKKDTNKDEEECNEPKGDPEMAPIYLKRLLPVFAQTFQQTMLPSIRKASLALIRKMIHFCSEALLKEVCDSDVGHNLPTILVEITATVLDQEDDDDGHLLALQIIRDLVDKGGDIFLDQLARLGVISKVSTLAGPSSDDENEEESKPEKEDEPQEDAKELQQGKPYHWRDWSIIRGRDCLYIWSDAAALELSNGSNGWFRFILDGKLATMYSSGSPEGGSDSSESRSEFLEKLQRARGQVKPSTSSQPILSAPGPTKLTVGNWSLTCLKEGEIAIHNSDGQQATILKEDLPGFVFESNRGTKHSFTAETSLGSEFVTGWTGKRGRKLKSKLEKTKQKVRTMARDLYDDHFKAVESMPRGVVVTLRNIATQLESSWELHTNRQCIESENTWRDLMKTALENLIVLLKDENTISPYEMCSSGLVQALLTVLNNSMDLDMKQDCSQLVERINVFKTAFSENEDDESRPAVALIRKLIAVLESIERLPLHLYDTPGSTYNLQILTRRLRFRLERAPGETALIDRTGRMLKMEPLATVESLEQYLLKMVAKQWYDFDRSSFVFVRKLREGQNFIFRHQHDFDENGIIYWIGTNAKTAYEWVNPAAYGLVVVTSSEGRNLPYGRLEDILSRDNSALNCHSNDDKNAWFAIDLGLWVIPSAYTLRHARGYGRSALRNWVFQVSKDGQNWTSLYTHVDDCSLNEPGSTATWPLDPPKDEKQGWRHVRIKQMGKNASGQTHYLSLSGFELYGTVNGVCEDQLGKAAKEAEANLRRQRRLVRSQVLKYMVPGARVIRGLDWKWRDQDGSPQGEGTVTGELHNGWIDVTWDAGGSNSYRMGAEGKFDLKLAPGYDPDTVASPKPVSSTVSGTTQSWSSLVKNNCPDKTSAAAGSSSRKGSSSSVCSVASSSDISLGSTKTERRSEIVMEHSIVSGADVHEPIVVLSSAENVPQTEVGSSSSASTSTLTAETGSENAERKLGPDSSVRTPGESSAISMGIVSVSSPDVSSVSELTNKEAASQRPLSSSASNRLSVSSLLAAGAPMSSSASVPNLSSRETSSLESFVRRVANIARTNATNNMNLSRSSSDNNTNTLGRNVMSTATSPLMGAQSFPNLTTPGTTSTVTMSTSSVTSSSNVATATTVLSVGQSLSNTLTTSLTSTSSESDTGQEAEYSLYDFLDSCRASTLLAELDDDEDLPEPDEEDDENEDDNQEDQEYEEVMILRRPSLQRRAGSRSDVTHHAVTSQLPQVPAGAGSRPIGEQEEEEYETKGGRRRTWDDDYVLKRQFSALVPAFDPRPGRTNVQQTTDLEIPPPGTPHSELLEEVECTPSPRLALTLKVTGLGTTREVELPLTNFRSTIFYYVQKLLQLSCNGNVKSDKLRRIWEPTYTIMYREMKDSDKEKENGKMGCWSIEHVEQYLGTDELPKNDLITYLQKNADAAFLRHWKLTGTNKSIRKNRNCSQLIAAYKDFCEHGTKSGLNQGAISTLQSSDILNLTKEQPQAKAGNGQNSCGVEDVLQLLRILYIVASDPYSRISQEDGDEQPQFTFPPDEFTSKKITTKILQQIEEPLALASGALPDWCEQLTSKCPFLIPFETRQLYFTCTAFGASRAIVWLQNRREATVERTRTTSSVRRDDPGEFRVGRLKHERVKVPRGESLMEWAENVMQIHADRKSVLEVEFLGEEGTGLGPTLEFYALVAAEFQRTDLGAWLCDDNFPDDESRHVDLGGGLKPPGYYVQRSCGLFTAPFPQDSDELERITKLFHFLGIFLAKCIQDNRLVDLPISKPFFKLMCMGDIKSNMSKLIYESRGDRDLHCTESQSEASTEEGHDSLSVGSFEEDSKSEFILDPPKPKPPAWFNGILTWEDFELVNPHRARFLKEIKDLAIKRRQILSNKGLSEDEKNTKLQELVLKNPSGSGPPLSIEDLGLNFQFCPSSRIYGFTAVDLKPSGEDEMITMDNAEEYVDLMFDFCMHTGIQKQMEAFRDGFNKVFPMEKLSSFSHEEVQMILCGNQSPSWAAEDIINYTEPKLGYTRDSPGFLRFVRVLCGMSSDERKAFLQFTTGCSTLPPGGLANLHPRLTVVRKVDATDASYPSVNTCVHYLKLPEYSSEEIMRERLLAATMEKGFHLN

log2 fold change, inactive:
HSD17B12 (UniProt Q53GQ0) -0.018
HNRNPF (UniProt P52597) 0.051
GALNT2 (UniProt Q10471) -0.005
IFT80 isoform 3 (UniProt Q9P2H3) -0.104
GEMIN6 (UniProt Q8WXD5) -0.088
FDPS (UniProt P14324) 0.156
GNAS (UniProt Q5JWF2) -0.036
GOPC (UniProt Q9HD26) 0.152
FDXR isoform 7 (UniProt P22570) -0.021
HECTD1 (UniProt Q9ULT8) 0.038
GLUL (UniProt P15104) -0.082

Compound: CCN(CCCOc1ccc2c(Nc3cc(CC(=O)Nc4cccc(F)c4)[nH]n3)ncnc2c1)CCOP(=O)(O)O [barasertib]
Assay: as above
How it was run: as §1

log2 fold change, inactive:
HADHB (UniProt P55084) 0
GDPD1 (UniProt Q8N9F7) 0.001
HBZ (UniProt P02008) 0.044
FNTA (UniProt P49354) 0.007
FUBP3 (UniProt Q96I24) -0.012
FAM91A1 (UniProt Q658Y4) 0.06
GTF3C4 (UniProt Q9UKN8) 0.003
HSPA8 (UniProt E9PK54) -0.023
GNPAT (UniProt O15228) 0.044
GTF2A2 (UniProt P52657) 0.007
HBA1 (UniProt P69905) 0.072
GDI1 (UniProt P31150) 0.012
HMOX2 (UniProt P30519) 0.042
HMGN2 (UniProt P05204) 0.047
GYG1 (UniProt P46976) -0.037
FKBP3 (UniProt Q00688) -0.02
HEATR5B (UniProt Q9P2D3) 0
FKBP4 (UniProt Q02790) 0.013
H2AFX (UniProt P16104) -0.11
GUSB (UniProt P08236) -0.048
HDAC6 (UniProt Q9UBN7) 0
FBXO42 (UniProt Q6P3S6) 0.015
HP1BP3 (UniProt Q5SSJ5) -0.129
GEMIN5 (UniProt Q8TEQ6) 0.019
HSD17B12 (UniProt Q53GQ0) -0.04
HNRNPF (UniProt P52597) 0.047
GALNT2 (UniProt Q10471) 0.011
IFT80 isoform 3 (UniProt Q9P2H3) -0.004
GEMIN6 (UniProt Q8WXD5) -0.053
FDPS (UniProt P14324) 0.081
GNAS (UniProt Q5JWF2) -0.011
GOPC (UniProt Q9HD26) -0.116
FDXR isoform 7 (UniProt P22570) 0.035
HECTD1 (UniProt Q9ULT8) 0.048
GLUL (UniProt P15104) 0.004
